# Shown is part of a subset that was picked to be rich in hits.
# Dicer inh: blocks human Dicer maturation of pre-miR-21; Q9UPY3; cat-ELCCA pre-miR-21 Dicer processing, chemiluminescence; hits give high values; z-score at 25 µM; 6% of 47,000 active; AID 1347074; in the data active = z-score above about 3, passing the limit was not always enough;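 also: higher signal means more uncleaved substrate so more Dicer inhibition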
# Numbers stand for hits; i = inactive; ! = not confirmed by another sample.
SMILES,Dicer inh
COc1ccc(-c2nc3c4c5c(sc4ncn3n2)CCCCC5)cc1OC,i
COC(=O)c1[nH]c2ccccc2c1C(=O)OC,i
O=C(Nc1nnc(CCS(=O)(=O)c2ccc3ccccc3c2)s1)C1CCCCC1,i
NCCCC(=O)N1c2ccccc2Sc2ccccc21,5.5
C=CCn1c(SCc2nnc(SCC(C)=O)n2-c2ccccc2)nnc1-c1ccccc1,i
O=S(=O)(c1sc(Br)cc1Br)N1CCCC1,i
COCc1cc(C)nc2sc(C(=O)N3CCOCC3)c(N)c12,i
CCNC(=O)C(NC(=O)OC(C)(C)C)C(C)OCc1ccccc1 (stereo unspecified),4.72
CN1CCc2cc(Cl)c(O)cc2[C@@H](c2ccccc2)C1,i
Cc1ccc2c(c1)-c1cc(C)nn1C(c1cc(C)ccc1O)N2 (stereo unspecified),i
CCc1ccc2cc3c(=O)n(C)c4c(c(=O)n(C)c(=O)n4C)c3nc2c1,i
N/C(=N\NC(=S)Nc1ccccc1C(F)(F)F)c1ccccn1,4.3
COCc1cc(=O)n2[nH]c(-c3ccc(OC)cc3)cc2n1,i
CCOC(=O)c1c[nH]c2ccc(C(F)(F)F)cc2c1=O,i
Cc1nc(N2C(=O)c3oc4ccccc4c(=O)c3C2c2ccc(C(C)C)cc2)sc1C (stereo unspecified),i
COC(=O)C1=CC(C(=O)c2cccs2)=NN(c2ccccc2)C1C(=O)OC (stereo unspecified),i
Cc1nc2n(CCN3CCOCC3)c3ccccc3n2n1,i
Cc1ccc(C2Nc3c(C)ccc(C(=O)O)c3C3C=CCC32)cc1 (stereo unspecified),3.28
CCN(/C=C/c1nnnn1-c1ccc(Cl)cc1)c1ccccc1,3.2
O=C(/C=C/Nc1ccc(Cl)cc1Cl)c1ccc(Br)cc1,i
CC(=O)CSc1nnc(-c2sc3nc(C)cc(C)c3c2N)n1Cc1ccccc1,i
O=C(CN1CCCCC1)N1c2ccccc2CCc2ccccc21,i
CCOc1ccccc1O[C@@H](c1ccccc1)[C@H]1CNCCO1,i
O=C(Cn1cccc(C(F)(F)F)c1=O)Nc1ccccc1,i
Nc1ccc(-c2nc3ccccc3s2)cc1,i
SMILES,Dicer inh
NNC(=O)c1cc(C(F)(F)F)cc(C(F)(F)F)c1,i
O=c1[nH]c2ccccc2c(O)c1-c1ccccc1,i
Cc1cc(NC(=O)Nc2ccc(Oc3ncnc4cc(Cl)ccc34)nc2)c(C(F)(F)F)o1,i
CC(=O)n1nc(-c2cccnc2)nc1N,5.5
COc1ccc(CCn2c(=O)c3cc4c(=O)n(CCc5ccc(OC)c(OC)c5)c(=O)c4cc3c2=O)cc1OC,i
CN(C)c1ccc(-c2n[nH]c(=O)c3ccccc23)cc1[N+](=O)[O-],i
N#Cc1c(Cl)cccc1Oc1ccc(S(=O)(=O)N2CCCN(c3nc4ccc(Cl)cc4s3)CC2)cc1,i
CC1CCN(c2nc3ccccc3nc2SCC(=O)NC2CC2)CC1,3.1
O=C(Nc1nc2ccsc2c(=O)s1)c1ccco1,i
COc1ccc(OC)c(CN2CCN(S(=O)(=O)c3ccc4ccccc4c3)CC2)c1,i
O=C(NC1CCCC1)c1cc2n(n1)C(C(F)(F)F)CC(c1ccccc1)N2 (stereo unspecified),i
CC(CN1c2ccccc2Sc2ccccc21)N(C)C (stereo unspecified),3.8!
O=C(CSc1nc2ccccc2[nH]1)NCCN1CCCC1,i
CC1Oc2ccc(C(=O)c3cc4ccccc4o3)cc2NC1=O (stereo unspecified),i
O=C(Nc1ccc(F)cc1)C1Sc2nnc(-c3ccccc3)n2NC1c1ccccc1 (stereo unspecified),i
Cc1ccc(Nc2ncnc3ccccc23)cc1C,i
Fc1cccc(Cl)c1CSC(=S)N1CCSCC1,i
CC1=CC(C)C2(CO)COC(c3ccc4c(c3)OCO4)C1C2C (stereo unspecified),i
O=C(CC1Sc2ccccc2NC1=O)Nc1ccc(Cl)cc1 (stereo unspecified),i
COc1ccc(C2C(C#N)=C(C)NC3=C2C(=O)CC(c2ccc(Cl)cc2)C3)cc1 (stereo unspecified),i
CCOC(=O)N1CCC(NC(=O)CNC(=O)c2ccco2)CC1,i
Cc1ccc2oc(-c3cc(Br)ccc3O)c(O)c(=O)c2c1,5.3
Cc1ccc(Sc2ncc(C(=O)OCc3ccc(Cl)cc3)c(C(F)(F)F)n2)cc1,i
CCc1ccc(C(=O)CC2(O)C(=O)Nc3ccccc32)cc1 (stereo unspecified),i
CC(=O)Nc1ccc(Br)cc1[N+](=O)[O-],i
SMILES,Dicer inh
CS(=O)c1sc(C#N)c2c1C(=O)CCC2 (stereo unspecified),i
COc1ccccc1C1Nc2c(C)cc(C)cc2-c2cc(C)nn21 (stereo unspecified),i
FC(F)(F)c1cnc(SCc2c(Cl)cccc2Cl)c(Cl)c1,i
CCNC(=O)C(C)NC(=O)OC(C)(C)C (stereo unspecified),i
Nc1c(NCc2ccccc2)c(=O)c1=O,3.3
Cc1nnc2n1NC(c1ccc(Cl)cc1)C(C(=O)Nc1ccc(Br)cc1)S2 (stereo unspecified),i
Cc1c(-c2cc(C(F)(F)F)n3nc(-c4cccs4)cc3n2)sc2ccc(Cl)cc12,i
COC(=O)CSC1=C(C#N)C(=O)NC(c2ccc(OC)c(OC)c2)S1 (stereo unspecified),i
CC1CCN(C(=O)CCSc2nc(-c3ccco3)cc(C(F)(F)F)n2)CC1,i
Cc1cc2n(n1)C(c1cccs1)Nc1c(C)cccc1-2 (stereo unspecified),i
C(=N\Nc1nnc2c(n1)[nH]c1ccccc12)/c1ccccc1,i
Cc1nc(NCC(C)C)c2sc3nc4c(cc3c2n1)COC(C)(C)C4,i
O=C(O)CSc1nnc2c(n1)[nH]c1ccccc12,i
CC1=C(C(=O)Nc2ccc(F)cc2)SCCO1,i
Fc1ccccc1CN1CCN(C2CCN(Cc3ccccc3)CC2)CC1,i
c1ccc(-c2cn3c4ccccc4n(CCN4CCOCC4)c3n2)cc1,4.1
COc1ccccc1C1C(C(=O)OC(C)C)=C(C)NC2=C1C(=O)CC(c1ccccc1)C2 (stereo unspecified),i
COCCNC(=O)C(=O)NCCCO,i
CCOC(=O)c1ccc2[nH]cc(C(=O)OCC)c(=O)c2c1,i
CCc1ccc(-c2ncnn2-c2ccc(Cl)cc2)cc1,3.2
CCOC(=O)c1cnc2cc(Cl)c(F)cc2c1N1CC(C)OC(C)C1 (stereo unspecified),11
O=C(COC(=O)c1cc2ccccc2cc1OC(=O)c1ccc(Cl)cc1)c1ccc(Cl)cc1,i
Cc1ccc2nc3sc4ccc(Cl)cc4n3c(=O)c2c1,i
O=C1c2ccccc2S(=O)(=O)N1CCCCN1CCN(c2ncccn2)CC1,i
O=C(NC1CCCC1)c1cc2n(n1)C(C(F)(F)F)CC(c1ccc(Br)cc1)N2 (stereo unspecified),4.4
O=C(NNS(=O)(=O)c1ccccc1)c1sccc1OCc1ncc(C(F)(F)F)cc1Cl,i
COc1ccc(/C=C2/C(=O)Nc3ccccc32)cc1,i
c1ccc(N2CCN(c3nc4ccccc4[nH]3)CC2)nc1,3.5
Nc1ccc(C(=O)/C(=C\c2cccc([N+](=O)[O-])c2)C(=O)c2ccc(-c3ccccc3)cc2)cc1,i
